Screening results as filed in PubChem BioAssay.
Only a selection was taken, and hits are over-represented in it overall.
Shiga inhibitor = A qHTS for Small Molecule Inhibitors of Shiga Toxin | Vero cells, Shiga toxin protein synthesis inhibition reporter | inhibition, % at 38.7 µM | actives 9.2% (n = 290,000) | AID 2315, 2010; in the data active = inhibition mostly above about 28%, no sharp cut-off; inactive = mostly below about 43%; also: 0% is about no effect
Sm TGR block = qHTS Assay for the Inhibitors of Schistosoma Mansoni Peroxiredoxins. actives 3% (n = 360,000). Potency, µM (doses to about 114 µM), without a hit: at the top dose activity change, negative = inhibition, usual class: inhibitors. purified TGR, DTNB reduction, TNB absorbance 405 nm; also: potency is read from the fitted curve at half-maximal effect; % is scaled to controls: 0 for no effect and ±100 for the full control effect; nearly all actives have a fitted effect of over 60% in size
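TGR 20 nM + NADPH 100 uM (dispensed conc.), cpd preinc 15 min RT; start with NADPH (500 uM addition) then DTNB (15 mM addition). Kinetic TNB absorbance, 405 nm filter. Four-parameter Hill fit across titration.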
LmPK inh = qHTS Assay for Inhibitors of Leishmania Mexicana Pyruvate Kinase (LmPK); AID 1721, 2009; Potency, µM (doses to about 57.5 µM), for the others: at the highest dose activity change, negative = inhibition, hits mostly inhibitors; actives 0.37% (n = 290,000); purified LmPK, Kinase-Glo ATP luminescence, 1 h; Q27686; also: potency is read from the fitted curve at half-maximal effect; % is scaled to controls: 0 for no effect and ±100 for the full control effect
Target sequence (Q27686 whole entry, looked up): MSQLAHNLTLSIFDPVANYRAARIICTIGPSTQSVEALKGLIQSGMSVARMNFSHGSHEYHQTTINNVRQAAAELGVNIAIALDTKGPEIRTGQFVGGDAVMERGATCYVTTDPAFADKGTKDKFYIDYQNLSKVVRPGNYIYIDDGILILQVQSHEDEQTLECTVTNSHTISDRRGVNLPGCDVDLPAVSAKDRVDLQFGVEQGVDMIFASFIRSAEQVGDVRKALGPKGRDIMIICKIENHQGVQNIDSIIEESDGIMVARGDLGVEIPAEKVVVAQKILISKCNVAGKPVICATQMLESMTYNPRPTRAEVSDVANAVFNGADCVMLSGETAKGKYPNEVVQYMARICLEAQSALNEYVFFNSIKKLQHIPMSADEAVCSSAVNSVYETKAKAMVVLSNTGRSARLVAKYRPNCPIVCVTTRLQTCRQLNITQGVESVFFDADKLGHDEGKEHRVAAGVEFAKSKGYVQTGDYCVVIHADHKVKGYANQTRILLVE
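qHTS format; LmPK 0.1 nM; substrates PEP 0.5 mM and ADP 0.1 mM. One-hour room-temperature incubation, then coupled luciferase luminescence; 0.5 nM enzyme wells mark activation.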
Giardia FBPA inh = qHTS Assay for Inhibitors of Fructose-1,6-bisphosphate Aldolase from Giardia Lamblia. A8B2U2. purified Giardia FBPA. Potency, µM (top dose mostly 59.6 µM), for the others: at the top dose activity, negative = inhibition, usual class: inhibitors. actives 0.71% (n = 290,000); also: potency is read from the fitted curve at half-maximal effect; % is scaled to controls: 0 for no effect and ±100 for the full control effect; nearly all actives have a fitted effect of over 55% in size
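Giardia FBPA (40 nM reagent) was preincubated 10 min at RT with compound (up to 57.5 uM final), then substrate plus GAPDH/TPI/NAD/arsenate coupling system with diaphorase/resazurin was added; resorufin fluorescence (525/598 nm) was read after 20 min.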
CHX counter = Cycloheximide Counterscreen for Small Molecule Inhibitors of Shiga Toxin | max response, % | actives 12% (n = 300,000) | cell reporter, cycloheximide protein synthesis inhibition counterscreen; in the data active = max response mostly above about 13%, no sharp cut-off; inactive = mostly below about 14%; also: read at 38.3 µM for the half of the compounds with a filed dose; 0% is about no effect
Tb PYK inh = qHTS of Trypanosoma Brucei Inhibitors | pyruvate kinase (Trypanosoma brucei), Q57TT1 | TbPYK enzyme, Kinase-Glo Plus ATP luminescence, 45 min | Potency, µM (doses to about 76.8 µM), inactives show at the top dose activity, negative = inhibition, hits mostly inhibitors | actives 0.12% (n = 410,000) | AID 624173, 2012; also: potency is read from the fitted curve at half-maximal effect; % is scaled to controls: 0 for no effect and ±100 for the full control effect; nearly all actives have a fitted effect of over 50% in size
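In this concentration-response screen, enzyme-free wells defined baseline while DMSO plates tracked drift. Each reaction combined TbPYK, substrate, compound and 130 uM ADP for 45 min at room temperature. Kinase-Glo Plus luminescence gave the signal.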
Starred values were filed as active, the others as inactive; ? = inconclusive; / = no result shown; + = active, no number; [ ] = remark or other dose. Unless noted, calls follow the shape of the dose curve; as a rule, active = well fitted curve in the direction sought with a large enough effect; inconclusive = small, poorly fitted or top-dose-only effect, or another doubt; inactive = no such curve, though single readings can be large; an effect the other way counts as inactive or inconclusive.

SMILES | Shiga inhibitor | Sm TGR block | LmPK inh | Giardia FBPA inh | CHX counter | Tb PYK inh
O=C(NCCc1ccccc1)c1cccc(Br)n1 | + | / | / | 0%[89.2 µM] | 78* | /
O=C(N/N=C/C=C/c1ccccc1[N+](=O)[O-])c1cc(-c2ccccc2)n[nH]1 | 22 | -3% | 1% | -1% | 1 | -1%
COc1cc(/C=N/NC(N)=S)ccc1OC(=O)c1ccc(C)cc1 | -30 | 1% | 0% | -6% | 6 | -1%
COc1ccc(/C(C)=N/Nc2nc(C)c(C(C)=O)s2)cc1 | 65* | -6% | 0% | -28% | 12* | -1%
CN(C)C1(CNC(=O)c2ccc(Cl)c(S(=O)(=O)NCc3ccco3)c2)CCCCC1 | 38 | -3% | 6% | 2% | 23* | -13%
CN(C)c1ccc(NC(=O)Nc2ccc3c(c2)nnn3C)cc1 | / | -4% | -5% | -5% | 32* | -1%
COc1ccc(OC)c(NC(=O)C(C)SCc2nc3sc(C)c(C)c3c(=O)[nH]2)c1 (stereo not drawn) | / | -27% | / | / | / | -15%
COCCCNC(=O)/C=C1\Sc2ccccc2N(Cc2ccccc2F)C1=O | 44 | -6% | -5% | 2% | 32* | -5%
Cc1cccc(OCC(=O)Nc2nnc(-c3ccco3)s2)c1 | -11 | 14µM* | -1% | 0% | -1 | -8%
COC(=O)N1C(=O)[C@](c2ccc(OC)cc2)(C(C)C)N1C(=O)OC | 14 | 45µM* | -4% | 9% | 10* | 1%
CSc1sc(-c2n[nH]c(=S)n2C)c2c1C=CCC2 | -6 | 25µM* | -7% | ? | -3 | ?
CC(C)Cc1cc(C(=O)Nc2sc3c(c2C#N)CCCC3)no1 | 21 | -16% | 2% | 14% | 33* | -8%
O=C(Nc1ccc(F)cc1F)c1cncc(Br)c1 | -2 | 10% | -4% | 2% | 8 | -10%
COc1ccccc1C(=O)NCCC(=O)N1CCN(C(C)=O)CC1 | / | 5% | / | / | / | -6%
CC1(C)CC(=O)C2=C(C1)Nc1ccccc1NC2 | 139* | -1% | -5% | ? | 44* | 2%
COC(=O)c1cccc(NC(=O)CCN2C(=O)C3CC=CCC3C2=O)c1 (stereo not drawn) | / | -7% | / | / | / | 3%
O=C(CSc1c2c(nc3ccc(Cl)cc13)CCCC2)N1CCCCC1 | / | -3% | / | / | / | -1%
CC1CCN(S(=O)(=O)c2ccc3c(c2)N(CC(=O)NC(C)C)C(=O)CO3)CC1 | / | 18% | / | / | / | 1%
O=C1CC(N2CCC(C(=O)N3CCCCC3)CC2)C(=O)N1 (stereo not drawn) | -2 | 32µM* | -2% | 1% | -2 | 5%
O=C(Cn1cnc2ccccc21)NCCCN1CCOCC1 | 25* | -7% | 3% | 1% | 24* | 4%
Cc1ccc(C)c(NC(=O)CCC(=O)N/N=C/c2ccc3c(c2)OCO3)c1 | 42 | 12% | 1% | -5% | 20* | -13%
CC(Nc1nc(-c2ccc3c(c2)NC(=O)CO3)cs1)c1ccccc1 (stereo not drawn) | 41 | ? | 1% | -5% | 18* | -2%
Cc1ccc(-c2cc(Cc3ccncc3)c(=O)[nH]n2)cc1 | 7 | -6% | -2% | 5% | 11* | -2%
NC(=O)C1CCN(C(=O)c2ccc3nc(N4CCCCC4)sc3c2)CC1 | 71* | 2% | -1% | 0% | 35* | -2%
O=C(CN1CCN(CC(=O)Nc2ccccc2Cc2ccccc2)CC1)Nc1ccccc1Cl | -3 | 1% | 1% | 2% | -3 | -5%
CN(C)c1ccc(NC(=O)c2sc(SCC(=O)Nc3ccc(Br)cc3)nc2N)cc1 | 24 | 0% | 0% | 4% | -3 | -2%
S=c1[nH]nc(COc2ccccc2)n1/N=C/C=C/c1ccccc1 | -6 | 6% | -4% | 15% | -3 | ?
CC(=O)OC[C@@H]1CN(Cc2cccc(C(F)(F)F)c2)C[C@H](n2cnc3c(NCc4ccco4)ncnc32)O1 | / | / | / | / | / | 2%
